Results from PubChem BioAssay AID602313 (National Center for Advancing Translational Sciences (NCATS), 2012).
The whole screen tested about 390,000 compounds, of which about 760 (0.19%) were called active. Roughly 3% stayed inconclusive and do not appear here. The call rests on the fitted dose curve; in most records, active means well fitted inhibition curve with a large enough effect; inconclusive means small, poorly fitted or top-dose-only effect; inactive means flat fitted curve, though single readings scatter. The list comes from a sample in which actives are over-represented; it also holds similar structures and randomly drawn compounds. A call without a number means that no potency is given here.

Experiment: qHTS for Inhibitors of Vif-A3F Interactions: qHTS; further: nearly all actives have a fitted effect of over 65% in size
Conditions: HeLa A3F-eYFP + Vif (tagged APOBEC3F with the HIV-1 protein that degrades it), YFP fluorescence increase; series mostly up to 46.1 µM
Text: The recent discovery and characterization of host restriction factors, which provide a potent defense to invading retroviruses, has provided new targets for antiviral drug development. APOBEC3G (A3G) and APOBEC3F (A3F) are potent cytidine deaminases that block HIV-1 replication; HIV-1 expresses the Vif protein, which counteracts A3G and A3F by binding to them and inducing their proteasomal degradation. The Vif-A3G and Vif-A3F interactions provide two potential targets for development of small molecules which can interfere with the ability of Vif to degrade A3G or A3F. […] To identify inhibitors that can interfere with Vif mediated degradation of A3G and A3F, we have developed Hela cell lines that stably express A3G or A3F tagged with eYFP at the C-terminal end (A3G-eYFP or A3F-eYFP, respectively) and Vif. In the absence of an inhibitor, Vif induces degradation of A3G-eYFP and A3F-eYFP, and the cells are not fluorescent. In the presence of an inhibitor, it is expected that Vif will be unable to degrade A3G-eYFP and/or A3F-eYFP, resulting in an increase in yellow fluorescence. In this assays Vif A3F was screened against the Molecular Library Small Molecule Repository (MLSMR). NIH Chemical Genomics Center [NCGC] NIH Molecular Libraries Probe Centers Network [MLPCN] MLPCN Grant: MH093245 Assay Submitter (PI): Vinay Pathak, National Cancer Institute
5 uL of 700 cells/well of A3F-YFP cells are dispensed into black, clear bottom plates. The plates are incubated overnight at 37 deg C. 23 nL of compounds are added by pintool. The plates are incubated overnight at 37 deg C and then read on the TTP Acumen (Ex 488/ Em 500-530).
Potency means the concentration at half of the fitted maximal effect.

Row | SMILES | Potency
1 | O=c1c2ccccc2[nH]c(=S)n1-c1cccc(Cl)c1 | inactive
2 | CC(C)(C)c1ccc(OC(=O)N2CCCCC2)cc1 | inactive
3 | O=c1c2ccccc2nc(/C=C/c2ccc(F)cc2)n1-c1ccccc1O | 22.4 µM (active)
4 | COC(=O)C1=C(c2cc3ccccc3s2)C[C@@H]2CC[C@H]1N2C(=O)NCc1cccc2ccccc12 | inactive
5 | O=c1c2ccccc2nc(/C=C/c2ccco2)n1-c1ccccc1O | inactive
6 | CC/C(=N\NC(=O)c1ccccc1O)c1c(O)n(Cc2ccccc2)c(=O)[nH]c1=O | 11.2 µM (active)
7 | CCOc1ccc(CNC(=O)c2cccc(Nc3nc4ccccc4n4nnnc34)c2)cc1OC | 12.6 µM (active)
8 | CCC(=NCc1ccco1)c1c(O)n(Cc2ccccc2)c(=O)[nH]c1=O | inactive
9 | Cc1ccc2c(c1)=C/C(=C\c1c(O)[nH]c(=O)[nH]c1=O)C(=O)N=2 | inactive
10 | CNP1(NC)=Nc2nn(-c3ccccc3)c(N)c2C(c2ccccc2)=N1 | inactive
11 | Cn1cc(/C=C/c2nc3ccccc3c(=O)n2-c2ccccc2)c2ccccc21 | inactive
12 | CC(=CCOc1ccc2ccc(=O)oc2c1)C1=CC(=O)C(C)(C)O1 | inactive
13 | COC(=O)C1=C(c2ccc(Cl)c(C(F)(F)F)c2)C[C@@H]2CC[C@H]1N2C(=O)NC(C)C | inactive
14 | COC(=O)C1=C(c2cc3ccccc3o2)C[C@@H]2CC[C@H]1N2C(=O)NC1CCCCC1 | inactive
15 | CC1=CC(=Cc2sc3ccccc3[n+]2C)C=C(C)O1 | 5.01 µM (active)
16 | COc1cc(Cn2c(N)c(C(=O)NCc3ccco3)c3nc4ccccc4nc32)cc(OC)c1OC | inactive
17 | O=C(N/N=C/c1c(O)n(Cc2ccccc2)c(=O)[nH]c1=O)c1ccccc1 | inactive
18 | CCC(C)(O)C(=O)OC1C(=O)OC2CC3C(C)=CC(=O)C(O)C3(C)C3C4(O)OCC23C1C(C)C4O (stereo not given) | inactive
19 | CCCn1c(C(=O)c2ccccc2OC)nc2ccccc21 | inactive
20 | C=C(C)C1(CCCC)C(=O)NC(=S)NC1=O | inactive
